This passage reports growth inhibition results from PubChem BioAssay (NCI).

SMILES strings stand for the structures. Compounds without any hit were thinned out: in the full panel of roughly 79,000, 15% have a hit. A number with no mark means an inactive call. The source made the active and inactive calls. Rule as the data show it: active = growth inhibition above about 70%; inactive = the rest.

The nature of this experiment: NCI Yeast Anticancer Drug Screen. Data for the mlh1 rad18 strain (AID 175). To be noted: S. cerevisiae mlh1 rad18 strain growth inhibition; at 50.0 µM; active compounds read high. An outline of the steps: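 Yeast w/ defined DNA-repair lesions; compound exposure; growth vs vehicle controls → % inhibition.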
Regarding `CCP(=S)(CC)P(=S)(CC)CC`, the growth inhibition is 7.45%.

As to `Cc1cccc(C)c1NC(N)=S`, the growth inhibition was 3.25%.

Take `Nc1ccc(C(=O)O)cc1[As](O)O`: the growth inhibition was -17.8%.

`FC(F)(F)c1cccc(NC2=NCCS2)c1`: the growth inhibition is -42.8%.

`CC(C)C1C=Cc2ccccc21` (stereo not given): the growth inhibition was 28.8%.

Regarding `CCOP(=O)(CC(N)=O)OCC`, the growth inhibition was -11.8%.

In the case of `O=c1[nH]cnc2c1ncn2-c1ccc(N(CCCl)CCCl)cc1`, the growth inhibition was 15.2%.

In the case of `CCN1C(=O)NC(=O)C(C)(N2CCCCC2)C1=O` (stereo not given), the growth inhibition was 28.7%.

For the molecule `C1CN1[PH+](N1CC1)N1CC1.[C-]#[O+].[C-]#[O+].[C-]#[O+].[C-]#[O+].[C-]#[O+].[W]`, the growth inhibition is 3.1%.

As to `O=C(NCC(O)CO)c1cc(N(CCCl)CCCl)c([N+](=O)[O-])cc1[N+](=O)[O-]` (stereo not given), the growth inhibition was 6.35%.

Turning to `CCCCCCNP(=O)(OCC)OCC`, the growth inhibition was 12.3%.

Turning to `CCC1(CCC(C)C)C(=O)NC(=O)N(c2ccccc2)C1=O` (stereo not given), the growth inhibition is -9.25%.

In the case of `O=N[O-].O=N[O-].[NH2-].[NH2-].[NH2-].[NH2-].[Ni]`, the growth inhibition was 13.3%.

Consider `Oc1cccc(/C=N\NC(=S)NC2CN3CCC2CC3)c1` (stereo not given), for which the growth inhibition is -12.8%.

As for `CCN1/C(=C/C=C2\CCC(/C=C/c3sc4ccc(Cl)cc4[n+]3CC)=C2N(c2ccccc2)c2ccccc2)Sc2ccc(Cl)cc21`, the growth inhibition is 56.7%.

For `COC(=O)C(Cl)Cl`, the growth inhibition was 14.1%.

`CO[C@@]12[C@@H]3N[C@@H]3CN1C1=C(C(=O)C(NCCC#N)=C(C)C1=O)[C@@H]2COC(N)=O`: the growth inhibition is 55.6%.

`O=S(=O)(N=S(CCCl)CCCl)c1ccccc1`: the growth inhibition was 21.4%.

Take `Cc1ccc2nc(CCl)[nH]c2c1`: the growth inhibition is 58.7%.

For `CCOC(=O)C(Cc1c[nH]c2ccccc12)NC(=O)/C=C/N(CCCl)CCCl` (stereo not given), the growth inhibition is 22.2%.

`O=c1c2cc(Br)cc(Br)c2nc(CCCl)n1-c1ccc(O)c([N+](=O)[O-])c1`: the growth inhibition is -0.8%.

For the molecule `O=C(O)CCCC(=O)CCCC(=O)O.[Pb]`, the growth inhibition was -4.1%.

With `CC(C)=NNC1=NC(C)(C)P(=O)(N2CCCC2C(=O)O)S1` (stereo not given), the growth inhibition was -9.2%.

For the molecule `O=C(NN=C1CCN(Cc2ccccc2)CC1)C(O)(c1ccccc1)c1ccccc1`, the growth inhibition was -0.65%.

Take `CC1=C(C)C(=O)O[C@@H]([C@](C)(O)[C@]2(O)CC[C@@]3(O)[C@@H]4C[C@H]5O[C@]56[C@@H](O)C=CC(=O)[C@]6(C)[C@H]4CC[C@]23C)C1`: the growth inhibition was 12.8%.

In the case of `CN1C2CCC1CC(OC(=O)c1cccc(O)c1)C2` (stereo not given), the growth inhibition was 16.4%.

As to `COC(=O)CP(=O)(OC)OCC(F)(F)F` (stereo not given), the growth inhibition was -25.3%.

Take `CCC1(/C=C/C(C)C)C(=O)NC(=S)NC1=O`: the growth inhibition was 2.8%.

`CCC(CN)c1ccccc1` (stereo not given): the growth inhibition was -9.4%.

Turning to `C=CCOCC1CO1` (stereo not given), the growth inhibition was 15.8%.

On to `O=N[O-].O=N[O-].[Co].[NH-]CC[N-]CCO.[NH-]CC[N-]CCO`, for which the growth inhibition was 7.55%.

As for `c1ccc(NC2CCN(C3(c4ccccc4)CCCCC3)CC2)cc1`, the growth inhibition was -8.1%.

Turning to `COC(=O)C1=C(O)C(C(=O)OC)C2/C(=[N+](/[O-])O)c3c(cc([N+](=O)[O-])cc3[N+](=O)[O-])C1C2[N+](=O)[O-]` (stereo not given), the growth inhibition was 90.7% (active).

Consider `CCOP(=O)(/C=C/c1cc(OC)ccc1OC)OCC`, for which the growth inhibition is -26.1%.

On to `[C-]#[O+].[C-]#[O+].[C-]#[O+].[C-]#[O+].[Cr].c1ccc(P(CCP(CCP(c2ccccc2)c2ccccc2)c2ccccc2)CCP(c2ccccc2)c2ccccc2)cc1` (stereo not given), for which the growth inhibition was 31.6%.

Consider `[I][Hg][CH]1CCC2CCCC1O2` (stereo not given), for which the growth inhibition was 99.7% (active).

For `COc1ccccc1[As](=O)(O)c1ccccc1`, the growth inhibition is 5.25%.

As to `COc1ccc(C(C)(C)CC(C)(C)C)cc1`, the growth inhibition was -0.85%.

As for `O=C1CN2CCC1CC2`, the growth inhibition is 10.8%.

Regarding `CCCC(NC(=O)CCl)C(=O)O` (stereo not given), the growth inhibition is -8.25%.
